Hit rate of the full screen: of about 5,500 compounds, about 2,000 (36%) were called active. Roughly 18% stayed inconclusive and do not appear here. Cut-off read from the data, not from the text of the source: active = normalized growth mostly below about 0.91 (no sharp cut-off); inconclusive = no clear call, values can overlap the other calls; inactive = mostly above about 0.92. The list shows a part of the results.
Experiment: chemical genetic growth profiling, strain panel (AID 1159580);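 note: tested at 20 µM; growth read once vehicle control cultures reached saturation at 30 °C; 1 = growth at the plate median or of vehicle wells; lower values mean less growth of the strain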
Conditions: growth OD

Measured: normalized growth

O=C(Oc1cc(OC(=O)c2ccccc2)c2c(c1)O[C@H](c1ccc(OC(=O)c3ccccc3)c(OC(=O)c3ccccc3)c1)[C@@H](OC(=O)c1ccccc1)C2)c1ccccc1
inactive: S. cerevisiae deletion strains, locus YAL021C, strain ccr4, active compounds read low 1.01 | S. cerevisiae deletion strains, locus YAL026C, strain drs2, active compounds read low 0.998 | S. cerevisiae deletion strains, locus YAL030W, strain snc1, active compounds read low 0.991 | S. cerevisiae deletion strains, locus YBL061C, strain skt5, active compounds read low 0.99 | S. cerevisiae deletion strains, locus YBR009C, strain hhf1, active compounds read low 0.982 | S. cerevisiae deletion strains, locus YBR021W, strain FUR4, active compounds read low 1.07 | S. cerevisiae deletion strains, locus YBR023C, strain chs3, active compounds read low 0.999 | S. cerevisiae deletion strains, locus YBR171W, strain sec66, active compounds read low 0.997 | S. cerevisiae deletion strains, locus YBR229C, strain ROT2, active compounds read low 1.04 | S. cerevisiae deletion strains, locus YBR231C, strain swc5, active compounds read low 0.99 | S. cerevisiae deletion strains, locus YBR279W, strain paf1, active compounds read low 1 | S. cerevisiae deletion strains, locus YCL011C, strain gbp2, active compounds read low 0.987 | S. cerevisiae deletion strains, locus YCL016C, strain dcc1, active compounds read low 0.994 | S. cerevisiae deletion strains, locus YCL029C, strain bik1, active compounds read low 1.05 | S. cerevisiae deletion strains, locus YCL061C, strain MRC1, active compounds read low 0.999 | S. cerevisiae deletion strains, locus YCL069W, strain vba3, active compounds read low 1 | S. cerevisiae deletion strains, locus YCR088W, strain abp1, active compounds read low 0.993 | S. cerevisiae deletion strains, locus YDL005C, strain med2, active compounds read low 0.991 | S. cerevisiae deletion strains, locus YDL035C, strain GPR1, active compounds read low 1.04 | S. cerevisiae deletion strains, locus YDL040C, strain nat1, active compounds read low 0.991 | S. cerevisiae deletion strains, locus YDL074C, strain BRE1, active compounds read low 1.14 | S. cerevisiae deletion strains, locus YDL101C, strain DUN1, active compounds read low 1.05 | S. cerevisiae deletion strains, locus YDL185W, strain tfp1, active compounds read low 1.06 | S. cerevisiae deletion strains, locus YDL192W, strain arf1, active compounds read low 1.07 | S. cerevisiae deletion strains, locus YDR001C, strain nth1, active compounds read low 0.994 | S. cerevisiae deletion strains, locus YDR069C, strain doa4, active compounds read low 0.986 | S. cerevisiae deletion strains, locus YDR101C, strain arx1, active compounds read low 1.03 | S. cerevisiae deletion strains, locus YDR137W, strain rgp1, active compounds read low 1.03 | S. cerevisiae deletion strains, locus YDR159W, strain sac3, active compounds read low 0.999 | S. cerevisiae deletion strains, locus YDR162C, strain NBP2, active compounds read low 1.03 | S. cerevisiae deletion strains, locus YDR195W, strain ref2 0.953 | S. cerevisiae deletion strains, locus YDR297W, strain sur2, active compounds read low 1 | S. cerevisiae deletion strains, locus YDR318W, strain mcm21, active compounds read low 1.04 | S. cerevisiae deletion strains, locus YDR334W, strain swr1, active compounds read low 0.992 | S. cerevisiae deletion strains, locus YDR335W, strain msn5, active compounds read low 0.999 | S. cerevisiae deletion strains, locus YDR388W, active compounds read low 1.04 | S. cerevisiae deletion strains, locus YDR392W, strain spt3, active compounds read low 0.927 | S. cerevisiae deletion strains, locus YDR502C, strain sam2, active compounds read low 1.06 | S. cerevisiae deletion strains, locus YEL003W, strain gim4, active compounds read low 0.994 | S. cerevisiae deletion strains, locus YEL037C, strain rad23, active compounds read low 0.991 | S. cerevisiae deletion strains, locus YEL061C, strain CIN8 (second series), active compounds read low 0.999 | S. cerevisiae deletion strains, locus YEL061C, strain CIN8, active compounds read low 1.02 | S. cerevisiae deletion strains, locus YER015W, strain faa2, active compounds read low 0.987 | S. cerevisiae deletion strains, locus YER016W, strain bim1, active compounds read low 0.991 | S. cerevisiae deletion strains, locus YER110C, active compounds read low 1.06 | S. cerevisiae deletion strains, locus YER111C, strain swi4, active compounds read low 0.999 | S. cerevisiae deletion strains, locus YER155C, strain BEM2 (second series), active compounds read low 0.993 | S. cerevisiae deletion strains, locus YER155C, strain BEM2, active compounds read low 1.04 | S. cerevisiae deletion strains, locus YER167W, strain BCK2, active compounds read low 1.03 | S. cerevisiae deletion strains, locus YFR010W, strain ubp6, active compounds read low 0.993 | S. cerevisiae deletion strains, locus YGL078C, strain dbp3, active compounds read low 1.04 | S. cerevisiae deletion strains, locus YGL086W, strain mad1, active compounds read low 1.04 | S. cerevisiae deletion strains, locus YGL167C, strain pmr1, active compounds read low 0.993 | S. cerevisiae deletion strains, locus YGL173C, strain kem1, active compounds read low 0.998 | S. cerevisiae deletion strains, locus YGL227W, strain vid30, active compounds read low 0.982 | S. cerevisiae deletion strains, locus YGL240W, strain doc1, active compounds read low 0.977 | S. cerevisiae deletion strains, locus YGL248W, strain PDE1, active compounds read low 1.08 | S. cerevisiae deletion strains, locus YGL253W, strain hxk2, active compounds read low 1 | S. cerevisiae deletion strains, locus YGR135W, strain pre9, active compounds read low 1.09 | S. cerevisiae deletion strains, locus YGR252W, strain gcn5, active compounds read low 1.17 | S. cerevisiae deletion strains, locus YHR013C, strain ard1, active compounds read low 0.958 | S. cerevisiae deletion strains, locus YHR027C, strain rpn1, active compounds read low 1 | S. cerevisiae deletion strains, locus YHR079C, strain IRE1 (second series), active compounds read low 1.05 | S. cerevisiae deletion strains, locus YHR094C, strain hxt1, active compounds read low 1.03 | S. cerevisiae deletion strains, locus YHR129C, strain ARP1, active compounds read low 1.05 | S. cerevisiae deletion strains, locus YHR142W, strain chs7, active compounds read low 1.03 | S. cerevisiae deletion strains, locus YHR200W, strain rpn10, active compounds read low 1.05 | S. cerevisiae deletion strains, locus YIL066C, strain RNR3, active compounds read low 1.05 | S. cerevisiae deletion strains, locus YIL073C, strain SPO22, active compounds read low 1.16 | S. cerevisiae deletion strains, locus YIL125W, strain kgd1, active compounds read low 1.02 | S. cerevisiae deletion strains, locus YIR030C, strain dcg1, active compounds read low 1.03 | S. cerevisiae deletion strains, locus YJL092W, strain hpr5, active compounds read low 0.993 | S. cerevisiae deletion strains, locus YJL095W, strain BCK1 (second series), active compounds read low 0.998 | S. cerevisiae deletion strains, locus YJL095W, strain BCK1, active compounds read low 1.12 | S. cerevisiae deletion strains, locus YJL115W, strain asf1, active compounds read low 0.984 | S. cerevisiae deletion strains, locus YJL129C, strain trk1, active compounds read low 0.999 | S. cerevisiae deletion strains, locus YJL134W, strain LCB3, active compounds read low 1.03 | S. cerevisiae deletion strains, locus YJL154C, strain vps35, active compounds read low 0.997 | S. cerevisiae deletion strains, locus YJL164C, strain tpk1, active compounds read low 0.974 | S. cerevisiae deletion strains, locus YJL166W, strain qcr8, active compounds read low 0.986 | S. cerevisiae deletion strains, locus YJL168C, strain set2, active compounds read low 1.06 | S. cerevisiae deletion strains, locus YJL187C, strain SWE1 (second series), active compounds read low 1.07 | S. cerevisiae deletion strains, locus YJL187C, strain SWE1, active compounds read low 1 | S. cerevisiae deletion strains, locus YJR075W, strain HOC1, active compounds read low 1.05 | S. cerevisiae deletion strains, locus YKL009W, strain mrt4, active compounds read low 1.05 | S. cerevisiae deletion strains, locus YKL068W, active compounds read low 1.02 | S. cerevisiae deletion strains, locus YKL085W, strain MDH1 (second series), active compounds read low 1.01 | S. cerevisiae deletion strains, locus YKL085W, strain MDH1, active compounds read low 1.01 | S. cerevisiae deletion strains, locus YKL160W, strain elf1, active compounds read low 1.01 | S. cerevisiae deletion strains, locus YKL190W, strain CNB1, active compounds read low 0.999 | S. cerevisiae deletion strains, locus YKR001C, strain vps1, active compounds read low 1.08 | S. cerevisiae deletion strains, locus YKR026C, strain gcn3, active compounds read low 0.968 | S. cerevisiae deletion strains, locus YKR091W, strain srl3, active compounds read low 0.996 | S. cerevisiae deletion strains, locus YLL001W, strain dnm1, active compounds read low 1.01 | S. cerevisiae deletion strains, locus YLL026W, active compounds read low 0.985 | S. cerevisiae deletion strains, locus YLL041C, strain sdh2, active compounds read low 1 | S. cerevisiae deletion strains, locus YLR027C, strain aat2, active compounds read low 0.995 | S. cerevisiae deletion strains, locus YLR039C, strain RIC1, active compounds read low 1.24 | S. cerevisiae deletion strains, locus YLR058C, strain SHM2, active compounds read low 1.04 | S. cerevisiae deletion strains, locus YLR102C, strain apc9, active compounds read low 1.03 | S. cerevisiae deletion strains, locus YLR221C, strain rsa3, active compounds read low 1 | S. cerevisiae deletion strains, locus YLR258W, strain gsy2, active compounds read low 0.993 | S. cerevisiae deletion strains, locus YLR262C, strain YPT6 (second series), active compounds read low 0.993 | S. cerevisiae deletion strains, locus YLR268W, strain sec22, active compounds read low 1.04 | S. cerevisiae deletion strains, locus YLR320W, strain mms22, active compounds read low 0.975 | S. cerevisiae deletion strains, locus YLR330W, strain CHS5, active compounds read low 1.04 | S. cerevisiae deletion strains, locus YLR342W, strain FKS1 (second series), active compounds read low 1.06 | S. cerevisiae deletion strains, locus YLR342W, strain FKS1, active compounds read low 0.989 | S. cerevisiae deletion strains, locus YLR357W, strain rsc2, active compounds read low 0.979 | S. cerevisiae deletion strains, locus YLR370C, strain arc18, active compounds read low 0.999 | S. cerevisiae deletion strains, locus YLR371W, strain rom2, active compounds read low 1.08 | S. cerevisiae deletion strains, locus YLR384C, strain iki3, active compounds read low 1.01 | S. cerevisiae deletion strains, locus YLR418C, strain cdc73, active compounds read low 1.15 | S. cerevisiae deletion strains, locus YML016C, strain PPZ1, active compounds read low 1.02 | S. cerevisiae deletion strains, locus YML032C, strain rad52, active compounds read low 1.04 | S. cerevisiae deletion strains, locus YML120C, strain ndi1, active compounds read low 1.01 | S. cerevisiae deletion strains, locus YML124C, strain tub3, active compounds read low 1.03 | S. cerevisiae deletion strains, locus YMR058W, strain fet3, active compounds read low 0.999 | S. cerevisiae deletion strains, locus YMR078C, strain ctf18, active compounds read low 1.04 | S. cerevisiae deletion strains, locus YMR125W, strain sto1, active compounds read low 0.978 | S. cerevisiae deletion strains, locus YMR129W, active compounds read low 0.997 | S. cerevisiae deletion strains, locus YMR205C, strain PFK2, active compounds read low 0.973 | S. cerevisiae deletion strains, locus YMR223W, strain ubp8, active compounds read low 1.06 | S. cerevisiae deletion strains, locus YMR231W, strain pep5, active compounds read low 0.998 | S. cerevisiae deletion strains, locus YMR307W, strain GAS1, active compounds read low 1.16 | S. cerevisiae deletion strains, locus YNL067W, strain RPL9B, active compounds read low 0.984 | S. cerevisiae deletion strains, locus YNL071W, strain lat1, active compounds read low 1.01 | S. cerevisiae deletion strains, locus YNL128W, strain TEP1, active compounds read low 0.999 | S. cerevisiae deletion strains, locus YNL209W, strain ssb2, active compounds read low 1 | S. cerevisiae deletion strains, locus YNL233W, strain BNI4, active compounds read low 1.07 | S. cerevisiae deletion strains, locus YNL248C, strain rpa49, active compounds read low 1.01 | S. cerevisiae deletion strains, locus YNL250W, strain rad50, active compounds read low 1.05 | S. cerevisiae deletion strains, locus YNL271C, strain bni1, active compounds read low 1.03 | S. cerevisiae deletion strains, locus YNL298W, strain CLA4, active compounds read low 1.04 | S. cerevisiae deletion strains, locus YNL307C, strain MCK1, active compounds read low 1.06 | S. cerevisiae deletion strains, locus YNL322C, strain KRE1 (second series), active compounds read low 0.985 | S. cerevisiae deletion strains, locus YNR049C, strain mso1, active compounds read low 0.991 | S. cerevisiae deletion strains, locus YNR052C, strain pop2, active compounds read low 1.06 | S. cerevisiae deletion strains, locus YOL006C, strain TOP1, active compounds read low 1.32 | S. cerevisiae deletion strains, locus YOL012C, strain htz1 1.34 | S. cerevisiae deletion strains, locus YOL147C, strain pex11, active compounds read low 1.03 | S. cerevisiae deletion strains, locus YOR001W, strain rrp6, active compounds read low 0.994 | S. cerevisiae deletion strains, locus YOR061W, strain CKA2, active compounds read low 1.04 | S. cerevisiae deletion strains, locus YOR069W, strain VPS5, active compounds read low 1.03 | S. cerevisiae deletion strains, locus YOR070C, strain gyp1, active compounds read low 0.996 | S. cerevisiae deletion strains, locus YOR080W, strain dia2, active compounds read low 0.989 | S. cerevisiae deletion strains, locus YOR083W, strain WHI5, active compounds read low 1.02 | S. cerevisiae deletion strains, locus YOR106W, strain vam3, active compounds read low 1 | S. cerevisiae deletion strains, locus YOR136W, strain idh2, active compounds read low 1.04 | S. cerevisiae deletion strains, locus YOR144C, strain elg1, active compounds read low 1.04 | S. cerevisiae deletion strains, locus YOR184W, strain ser1, active compounds read low 1.05 | S. cerevisiae deletion strains, locus YOR265W, strain rbl2, active compounds read low 0.993 | S. cerevisiae deletion strains, locus YOR270C, strain vph1, active compounds read low 1.01 | S. cerevisiae deletion strains, locus YOR290C, strain snf2, active compounds read low 0.954 | S. cerevisiae deletion strains, locus YOR316C, strain cot1, active compounds read low 1.05 | S. cerevisiae deletion strains, locus YPL051W, strain arl3, active compounds read low 1 | S. cerevisiae deletion strains, locus YPL055C, strain LGE1, active compounds read low 1.07 | S. cerevisiae deletion strains, locus YPL078C, strain atp4, active compounds read low 1.01 | S. cerevisiae deletion strains, locus YPL106C, strain sse1, active compounds read low 0.975 | S. cerevisiae deletion strains, locus YPL240C, strain hsp82, active compounds read low 0.99 | S. cerevisiae deletion strains, locus YPR119W, strain clb2, active compounds read low 1.04 | S. cerevisiae deletion strains, locus YPR141C, strain kar3, active compounds read low 1.04 | S. cerevisiae deletion strains, locus YPR163C, strain tif3, active compounds read low 1.05 | S. cerevisiae deletion strains, locus YPR167C, strain met16, active compounds read low 1.07 | S. cerevisiae deletion strains, strain wtn01, active compounds read low 1.04 | S. cerevisiae strains, strain wild type, active compounds read low 1.04

Reference: PubChem BioAssay AID1159580 (chemical genetic matrix, 2015)
